# From PubChem BioAssay AID1578 (Sanford-Burnham Center for Chemical Genomics, 2009)
# Screen size: about 290,000 compounds; about 3,000 (1%) were called active. Cut-off read from the data, not from the text of the source: active = inhibition mostly above about 36% (no sharp cut-off); inactive = mostly below about 34%. What follows is part of a selection rich in actives, with near analogues and random picks from the rest.
# Assay: inhibition of NOD1-driven NF-kB reporter – cell-based, luminescence, uHTS, primary screen (AID 1578);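 note: HEK-293T reporter cells stimulated with the NOD1 agonist gamma-tri-DAP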
# Conditions: NOD1-driven NF-kB luciferase reporter cells, at 4 µM, active compounds read high
row,SMILES,inhibition
1,COc1ccc2nc(C)cc(SCC(=O)NNC(=O)COc3ccccc3)c2c1,9.9% (inactive)
2,CSc1ccccc1C(=O)Nc1cccc(N(C)S(C)(=O)=O)c1,-8.4% (inactive)
3,CC(=O)c1c(C)n(-c2ccc(C)cc2)c2ccc(O)cc12,33.3% (inactive)
4,CC(C)Cc1nc(N2CCN(C(=O)c3ccco3)CC2)c(C#N)c2c1CCCC2,2.6% (inactive)
5,C=CCN(CC=C)C(=S)NC(=O)c1ccc(OC)c(Br)c1,30.4% (inactive)
6,C=CCNC(=O)/C(C#N)=C/c1ccc2c(c1)OCCO2,-33.6% (inactive)
7,CCOC(=O)C1=C(C(F)(F)F)Nc2ncnn2C1c1cc(OC)ccc1OC (stereo not given),10.8% (inactive)
8,CCCCCCc1cc2cc(C(=O)Nc3ccccc3OC)c(=O)oc2cc1O,-4.9% (inactive)
9,CCN(CC)CCNc1cc(C)nc2c1C(=O)C(=O)C=C2N1CCCCC1,101% (active)
10,Cc1ccc(-c2nnn(CC(=O)N(Cc3ccccc3F)C(C(=O)NC3CCCC3)c3ccncc3)n2)o1 (stereo not given),-44.1% (inactive)
11,CC(=O)N/N=C(\C)CCc1ccccc1,-4.4% (inactive)
12,COc1cc(/C=C(\NC(C)=O)C(=O)NC(C)(C)CC(C)(C)C)ccc1OC(C)=O,-17.3% (inactive)
13,CCc1cc(/C(Cc2ccccn2)=N\Nc2ccccc2)c(O)cc1O,-20.2% (inactive)
14,COc1ccc(OC)c(N/C=C/C(=O)c2ccccc2)c1,62.5% (active)
15,Cn1c(=O)c2nc3ccccc3nc2n(C)c1=O,-21.3% (inactive)
16,COc1ccc(C(C)C)cc1S(=O)(=O)N1CCC(C(=O)NCc2cccnc2)CC1,-9.3% (inactive)
17,CCCCCNC(=O)C(=O)C1C(=O)Nc2ccccc21 (stereo not given),0.6% (inactive)
18,COC(=O)c1c(C(=O)OC)c(-c2ccc(Cl)c(Cl)c2)n2c1CCC2,-14.5% (inactive)
19,COc1ccc(C(CCN(Cc2ccc(OC)c(OC)c2)C(C)=O)c2ccccc2)cc1 (stereo not given),14.5% (inactive)
20,CC(c1ccco1)N(C(=O)C12CC3CC(CC(C)(C3)C1)C2)c1ccccn1 (stereo not given),31.7% (active)
21,Cc1cccc(-n2ncc3c(N(C)C4CCCCC4)ncnc32)c1,27.6% (inactive)
22,Cc1ccc(NC(=O)COc2ncnc3cc([N+](=O)[O-])ccc23)cc1S(=O)(=O)N1CCOCC1,-14.7% (inactive)
23,CCOC(=O)Cc1nnc(NC(=O)CSc2nnc3c(n2)[nH]c2ccccc23)s1,19% (inactive)
24,O=C(O)c1c2c(nc3ccccc13)/C(=C/c1ccc(O)cc1)CC2,63.5% (active)
25,CCOC(=O)C(=Cc1cc(=O)c(OC)co1)C(=O)OCC,-12.3% (inactive)

row,SMILES,inhibition
1,O=C(Cc1ccc(Cl)cc1Cl)Nc1ccncc1,42.8% (inactive)
2,O=c1ccnc(SCCC(F)=C(F)F)[nH]1,-43.9% (inactive)
3,Cc1ccc(S(=O)(=O)/N=C(/c2ccccc2)N2CCOCC2)cc1,7.1% (inactive)
4,Cc1ccc(C(=O)NCCCNC(=O)c2ccc(Cl)cc2)cn1,-10.8% (inactive)
5,CCC(C)(C)NC(=O)c1cc(S(=O)(=O)N2CCc3ccccc32)cn1C,14.8% (inactive)
6,O=C(Cn1ncc2c([nH]c3ccccc32)c1=O)Nc1cccnc1,55.7% (active)
7,Cc1nnc(SCC(=O)O)s1,-10.4% (inactive)
8,COc1ccc(Sc2nnc(Cc3ccccc3)c3ccccc23)cc1,46.4% (inactive)
9,COc1ccc(OCC(=O)N/N=c2\oc3c(OC)cccc3cc2C(N)=O)cc1,-30.3% (inactive)
10,CCOC(=O)CNC(c1ccccc1)c1cc(Br)ccc1NC(C)=O (stereo not given),-27.2% (inactive)
11,Cc1c(C(=O)Nc2ccccc2)sc2nc(-c3ccccc3)cn12,-15.4% (inactive)
12,Nc1ccc(-c2nc3ccc(N)cc3s2)cc1,-7.4% (inactive)
13,NC(=O)C1CCN(C(=O)c2ccc3c(c2)S(=O)(=O)c2ccccc2C3=O)CC1,1.2% (inactive)
14,O=C(CNc1ccccc1)N/N=C/c1c(O)ccc2ccccc12,-10.9% (inactive)
15,CC(=O)N1[C@H](C)C=C[C@]1(Cc1ccccc1)C(=O)NCc1cc(F)cc(C(F)(F)F)c1,5.4% (inactive)
16,N#C/C(=C\c1ccc(Cl)c([N+](=O)[O-])c1)c1ccccn1,47.2% (active)
17,COc1cccc(/C=N/Nc2ncccc2[N+](=O)[O-])c1OC,39.6% (active)
18,CCOc1ccc(/C(O)=C2/C(=O)C(=O)N(c3ncccn3)C2c2ccc(C)cc2)cc1 (stereo not given),-0.8% (inactive)
19,Cc1cc(C)n2nc(N)c(N=Nc3ccc4c(c3)OCO4)c2n1,22.6% (inactive)
20,CC(C)(C)NC(=O)C(c1ccccc1)N(Cc1ccco1)C(=O)c1csnn1 (stereo not given),-0.4% (inactive)
21,Cc1cccc(N(Cc2ccccc2)C(=O)c2ccc(S(C)(=O)=O)cc2)c1,5.8% (inactive)
22,Cc1c(CCO)c(=O)[nH]n1S(=O)(=O)c1ccc(Cl)cc1Cl,-2.3% (inactive)
23,COc1cccc(N2CCN(c3nc(C)c(C)c(=O)[nH]3)CC2)c1,-29.1% (inactive)
24,CC(C)C1OC2(C)OC(=N)C1(C#N)C(C#N)(C#N)C2c1ccccc1 (stereo not given),78.7% (active)
25,O=C(c1cccc2c1-c1ccccc1/C2=N/O)N1CCCCC1,66.9% (active)

row,SMILES,inhibition
1,COc1ccc(OC)c(C(=O)NC(CC(N)=O)c2ccc(N3CCC(N4CCCC4)CC3)c([N+](=O)[O-])c2)c1 (stereo not given),5.4% (inactive)
2,Nc1c(C(=O)c2ccccc2)sc(Nc2ccccc2)c1S(=O)(=O)c1ccccc1,52.2% (active)
3,COc1cccc(-c2nn3c(-c4cccc(C)c4)nnc3s2)c1,-87.2% (inactive)
4,CCC1OC2(C)OC(=N)C1(C#N)C(C#N)(C#N)C2c1ccccc1 (stereo not given),-1.7% (inactive)
5,Cc1nc2sc(C(c3ccc(F)cc3)N3CCOCC3)c(O)n2n1 (stereo not given),0.4% (inactive)
6,Cc1ccc(-n2nnc(-c3nccs3)n2)cc1,77.8% (active)
7,CCOc1ccc(-c2nc(N)ncc2-c2ccc(Cl)cc2)c(O)c1,34.1% (active)
8,CCOc1ccc(OCC)c(S(=O)(=O)NCc2cccnc2)c1,-17.5% (inactive)
9,COc1ccc(CNC(=O)C2CCCN(S(=O)(=O)c3ccc(Br)s3)C2)cc1 (stereo not given),-13.3% (inactive)
10,Cc1nc2ccccc2c2oc(C(=O)NCc3ccc4c(c3)OCO4)cc12,38.5% (inactive)
11,CCOC(=O)c1c(C)[nH]c(C2=NNC(=Nc3ccc(OCC)cc3)SC2)c1C,-31.6% (inactive)
12,CSc1ccc(Cl)c(C(=O)OCC(=O)N(C)CCC#N)c1,-28.1% (inactive)
13,COc1ccc(CCNC(=O)c2ccc(-c3ccc([N+](=O)[O-])cc3)o2)cc1OC,38.5% (inactive)
14,Cc1ccc(C2=NN(C(=O)CCl)C(c3ccco3)C2)o1 (stereo not given),-45.6% (inactive)
15,Cc1c(C(=O)NCCSCc2cccc(C(F)(F)F)c2)cnn1-c1ccc(F)cc1,-3.5% (inactive)
16,CCN(CC)c1ccc(/C=N/Nc2nc3ccccc3[nH]2)c(O)c1,11.9% (inactive)
17,COc1ccc(O)c(C2(O)C(=O)c3ccccc3C2=O)c1,0.1% (inactive)
18,O=C(CN1CCOCC1)OCCCc1ccccc1,-23.1% (inactive)
19,Oc1c(Cl)cc(Cl)cc1/C=N/NC(=S)NC1CC2C=CC1C2 (stereo not given),26.6% (inactive)
20,COc1ccccc1OC(=O)Cc1cccc2ccccc12,63.8% (inactive)
21,CC(=O)c1ccc(N2CCN(C(=O)CN(C)S(=O)(=O)c3cnc[nH]3)CC2)cc1,-22.7% (inactive)
22,COCCn1c(SCC(=O)NCc2ccccc2)nc2ccccc21,6.7% (inactive)
23,Cc1ccc2c(c1)N(CCCC(=O)NCCCN1CCCC1=O)C(=O)CO2,-14.9% (inactive)
24,COc1ccc(-c2oc(NC(=O)CCl)c(C#N)c2-c2ccc(OC)cc2)cc1,71.1% (active)
25,CN(C)S(=O)(=O)c1cccc(C(=O)Nc2ccccc2)c1,-30.7% (inactive)

row,SMILES,inhibition
1,COc1ccc(NC(=O)c2ccccn2)cc1S(=O)(=O)N1CCOCC1,-33.7% (inactive)
2,COc1c(OC)c(O)c2c(=O)cc(-c3c(O)cccc3O)oc2c1OC,2.2% (inactive)
3,CCc1cccc2c(C(=O)COC(=O)c3c(C)noc3C)c[nH]c12,92.9% (active)
4,Cc1ccc2c(Cl)c(C(=O)NCc3cccnc3)sc2c1,12.2% (inactive)
5,CCCCC(=O)N/N=C/c1ccc(Sc2cccc3cccnc23)o1,-12.8% (inactive)
6,NNC(=O)Cn1c(-c2ccccn2)nc2ccccc21,-10.4% (inactive)
7,COc1ccc(C(=O)C/C(=C\C(=O)c2ccc(C)cc2)c2ccccc2)cc1,71.2% (active)
8,Cc1cc(Cl)ccc1NC(=S)NC1CCCC1,24% (inactive)
9,Clc1ncccc1-c1nnn(-c2ccccc2Br)n1,-23.5% (inactive)
10,O=c1c2ccccc2cnn1CCOc1cccc(Br)c1,-51.9% (inactive)
11,Cc1cccc(C)c1NC(=O)COn1nnc2ccc(C(F)(F)F)cc21,-17.2% (inactive)
12,CS(=O)(=O)c1sc(C#N)c2c1C(=O)CC(c1ccccc1)C2 (stereo not given),43.9% (active)
13,COc1ccccc1/C=C/c1ccc2cccc(O)c2n1,-8.4% (inactive)
14,C=CCOn1c(=O)c(-c2ccc(F)cc2)[n+]([O-])c2ccccc21,3.1% (inactive)
15,CCN(CC)S(=O)(=O)c1cccc(NC(=O)COC(=O)CCC(=O)c2ccc(F)cc2)c1,-40.1% (inactive)
16,Cn1cc([N+](=O)[O-])c(C(=O)Nc2nccs2)n1,-14.6% (inactive)
17,O=C(Oc1ccc2c(-c3ccccc3)cc(=O)oc2c1)C1CCCCC1,13.8% (inactive)
18,COc1cc2c(cc1OC)CN(C(=O)COc1ccc(C#N)cc1)CC2,10% (inactive)
19,O=C(NCC1CC1)NC(=O)c1c(F)cccc1Cl,-15.8% (inactive)
20,Cc1cc(NS(=O)(=O)c2ccc(NC(=O)c3ccco3)cc2)no1,9.2% (inactive)
21,COc1ccc(C(=O)OC(COc2ccccc2)Cn2ccnc2)cc1 (stereo not given),2.7% (inactive)
22,COc1ccccc1CNc1ncnc2cc(OC)c(OC)cc12,-12.1% (inactive)
23,CN1CCN(NC(=O)C23CC4CC(CC(C4)C2)C3)CC1,-2.4% (inactive)
24,COc1ccc(S(=O)(=O)C(C#N)c2nc3ccccc3nc2N2CCCC(C)C2)cc1 (stereo not given),-10.7% (inactive)
25,CCOc1ccc(-n2c(-c3ccccc3)nnc2-c2ccccc2)cc1,8.2% (inactive)
